From PubChem BioAssay AID1159580 (chemical genetic matrix, 2015)
The campaign covered roughly 5,500 compounds. About 2,000 (36%) were called active. Another 18% or so got no clear call; they are omitted. The list shows a part of the results. Values without a mark were called inactive. Rule as the data show it: active = normalized growth mostly below about 0.91 (no sharp cut-off); inconclusive = no clear call, values can overlap the other calls; inactive = mostly above about 0.92.

Test: chemical genetic growth profiling, strain panel (AID 1159580);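 also: tested at 20 µM; growth read once vehicle control cultures reached saturation at 30 °C; 1 = growth at the plate median or of vehicle wells; lower values mean less growth of the strain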
Conditions: S. cerevisiae deletion strains, growth OD

For `CC1(C)C(=O)C=C[C@@]2(C)C1=C(O)C(=O)[C@]1(C)C2CC[C@@]2(C)[C@H](c3ccoc3)C[C@H]3O[C@]321` (stereo partly specified), the normalized growth (locus YJL187C, strain SWE1, stronger effect = lower value) was 0.928, the normalized growth (locus YJR043C, strain POL32, stronger effect = lower value) was 0.781 (active) and the normalized growth (locus YJR066W, strain TOR1, stronger effect = lower value) was 0.757 (active). For the same molecule, the normalized growth (locus YKL009W, strain mrt4, stronger effect = lower value) was 0.885, the normalized growth (locus YKL068W, stronger effect = lower value) was 0.942 and the normalized growth (locus YKL085W, strain MDH1 (second series), stronger effect = lower value) was 0.885 (active). For the same molecule, the normalized growth (locus YKL085W, strain MDH1, stronger effect = lower value) was 0.885 (active), the normalized growth (locus YKL160W, strain elf1, stronger effect = lower value) was 0.872 (active) and the normalized growth (locus YKL190W, strain CNB1, stronger effect = lower value) was 0.751 (active). For the same molecule, the normalized growth (locus YKR001C, strain vps1, stronger effect = lower value) was 0.777 (active), the normalized growth (locus YKR026C, strain gcn3, stronger effect = lower value) was 0.965 and the normalized growth (locus YKR091W, strain srl3, stronger effect = lower value) was 0.969. It also gave a normalized growth (locus YLL001W, strain dnm1, stronger effect = lower value) of 0.931, a normalized growth (locus YLL026W, stronger effect = lower value) of 0.944 and a normalized growth (locus YLL041C, strain sdh2, stronger effect = lower value) of 0.991. For the same molecule, the normalized growth (locus YLR027C, strain aat2, stronger effect = lower value) was 0.791 (active), the normalized growth (locus YLR039C, strain RIC1, stronger effect = lower value) was 0.404 (active) and the normalized growth (locus YLR058C, strain SHM2, stronger effect = lower value) was 0.782 (active). The normalized growth (locus YLR102C, strain apc9, stronger effect = lower value) was 0.967, the normalized growth (locus YLR113W, strain HOG1, stronger effect = lower value) was 0.776 (active) and the normalized growth (locus YLR221C, strain rsa3, stronger effect = lower value) was 0.759 (active). The normalized growth (locus YLR258W, strain gsy2, stronger effect = lower value) was 0.88 (active), the normalized growth (locus YLR262C, strain YPT6 (second series), stronger effect = lower value) was 0.624 (active) and the normalized growth (locus YLR262C, strain YPT6, stronger effect = lower value) was 0.382 (active). The normalized growth (locus YLR268W, strain sec22, stronger effect = lower value) was 0.788 (active), the normalized growth (locus YLR320W, strain mms22, stronger effect = lower value) was 0.639 (active) and the normalized growth (locus YLR342W, strain FKS1 (second series), stronger effect = lower value) was 0.578 (active). For the same molecule, the normalized growth (locus YLR342W, strain FKS1, stronger effect = lower value) was 0.881 (active), the normalized growth (locus YLR357W, strain rsc2, stronger effect = lower value) was 1.03 and the normalized growth (locus YLR370C, strain arc18, stronger effect = lower value) was 0.959. The normalized growth (locus YLR371W, strain rom2, stronger effect = lower value) was 0.706 (active), the normalized growth (locus YLR384C, strain iki3, stronger effect = lower value) was 0.973 and the normalized growth (locus YLR418C, strain cdc73, stronger effect = lower value) was 0.318 (active). The normalized growth (locus YML016C, strain PPZ1, stronger effect = lower value) was 0.887 (active), the normalized growth (locus YML032C, strain rad52, stronger effect = lower value) was 0.811 (active) and the normalized growth (locus YML120C, strain ndi1, stronger effect = lower value) was 0.884 (active). The normalized growth (locus YML124C, strain tub3, stronger effect = lower value) was 0.922 (active), the normalized growth (locus YMR058W, strain fet3, stronger effect = lower value) was 0.875 (active) and the normalized growth (locus YMR078C, strain ctf18, stronger effect = lower value) was 0.936. For the same molecule, the normalized growth (locus YMR125W, strain sto1, stronger effect = lower value) was 0.876 (active), the normalized growth (locus YMR129W, stronger effect = lower value) was 0.969 and the normalized growth (locus YMR205C, strain PFK2, stronger effect = lower value) was 0.674 (active). For the same molecule, the normalized growth (locus YMR223W, strain ubp8, stronger effect = lower value) was 0.865 (active), the normalized growth (locus YMR231W, strain pep5, stronger effect = lower value) was 0.931 and the normalized growth (locus YMR307W, strain GAS1, stronger effect = lower value) was 0.502 (active). The normalized growth (locus YNL067W, strain RPL9B, stronger effect = lower value) was 0.876, the normalized growth (locus YNL071W, strain lat1, stronger effect = lower value) was 0.44 (active) and the normalized growth (locus YNL183C, strain NPR1, stronger effect = lower value) was 0.848. For the same molecule, the normalized growth (locus YNL209W, strain ssb2, stronger effect = lower value) was 0.943, the normalized growth (locus YNL233W, strain BNI4, stronger effect = lower value) was 0.706 (active) and the normalized growth (locus YNL248C, strain rpa49, stronger effect = lower value) was 0.938. For the same molecule, the normalized growth (locus YNL250W, strain rad50, stronger effect = lower value) was 0.97, the normalized growth (locus YNL271C, strain bni1, stronger effect = lower value) was 0.96 and the normalized growth (locus YNL298W, strain CLA4, stronger effect = lower value) was 0.922. The normalized growth (locus YNL307C, strain MCK1, stronger effect = lower value) was 0.505 (active), the normalized growth (locus YNL322C, strain KRE1 (second series), stronger effect = lower value) was 0.981 and the normalized growth (locus YNR049C, strain mso1, stronger effect = lower value) was 0.962. The normalized growth (locus YNR052C, strain pop2, stronger effect = lower value) was 0.863 (active), the normalized growth (locus YOL006C, strain TOP1, stronger effect = lower value) was 0.666 and the normalized growth (locus YOL012C, strain htz1) was 0.626. The normalized growth (locus YOL147C, strain pex11, stronger effect = lower value) was 0.804 (active), the normalized growth (locus YOR001W, strain rrp6, stronger effect = lower value) was 0.841 (active) and the normalized growth (locus YOR061W, strain CKA2, stronger effect = lower value) was 0.847 (active). For the same molecule, the normalized growth (locus YOR069W, strain VPS5, stronger effect = lower value) was 0.889 (active), the normalized growth (locus YOR070C, strain gyp1, stronger effect = lower value) was 0.809 (active) and the normalized growth (locus YOR080W, strain dia2, stronger effect = lower value) was 0.964. The normalized growth (locus YOR083W, strain WHI5, stronger effect = lower value) was 0.875 (active), the normalized growth (locus YOR106W, strain vam3, stronger effect = lower value) was 0.801 (active) and the normalized growth (locus YOR136W, strain idh2, stronger effect = lower value) was 0.891 (active). The normalized growth (locus YOR144C, strain elg1, stronger effect = lower value) was 0.855 (active), the normalized growth (locus YOR184W, strain ser1, stronger effect = lower value) was 0.487 (active) and the normalized growth (locus YOR231W, strain MKK1, stronger effect = lower value) was 0.706 (active). The normalized growth (locus YOR265W, strain rbl2, stronger effect = lower value) was 0.918 (active), the normalized growth (locus YOR270C, strain vph1, stronger effect = lower value) was 0.897 and the normalized growth (locus YOR290C, strain snf2, stronger effect = lower value) was 0.84 (active). The normalized growth (locus YOR316C, strain cot1, stronger effect = lower value) was 0.984, the normalized growth (locus YPL051W, strain arl3, stronger effect = lower value) was 0.831 (active) and the normalized growth (locus YPL078C, strain atp4, stronger effect = lower value) was 0.939. For the same molecule, the normalized growth (locus YPL106C, strain sse1, stronger effect = lower value) was 0.91, the normalized growth (locus YPL240C, strain hsp82, stronger effect = lower value) was 0.861 (active) and the normalized growth (locus YPL256C, strain CLN2, stronger effect = lower value) was 0.747 (active). The normalized growth (locus YPR119W, strain clb2, stronger effect = lower value) was 0.915 (active), the normalized growth (locus YPR141C, strain kar3, stronger effect = lower value) was 0.96 and the normalized growth (locus YPR163C, strain tif3, stronger effect = lower value) was 0.665 (active). The normalized growth (locus YPR167C, strain met16, stronger effect = lower value) was 0.85 (active) and the normalized growth (strain wtn01, stronger effect = lower value) was 0.765 (active).
